From PubChem BioAssay AID686935 (National Center for Advancing Translational Sciences (NCATS), 2013)
Records with an inconclusive call do not appear. The source made the active and inactive calls. Calls follow the shape of the dose curve; as a rule, active = well fitted curve in the direction sought with a large enough effect; inconclusive = small, poorly fitted or top-dose-only effect, or another doubt; inactive = no such curve, though single readings can be large or run the other way.

Assay: qHTS Assay for Lipid Storage Modulators: CytotoxicityAssay against Probe and Analogs
Conditions: 3T3-L1 adipocytes cytotoxicity, imaging cell count; series mostly up to 20 µM
Excerpt: Storing lipids as a reservoir for energy or the anabolism of elementary metabolites is a common feature of probably all cells and is conserved from bacteria to humans. The universal cellular lipid storage organelle is the so-called lipid storage droplet (LD). Although ubiquitous, LDs share a simple structure composed of a hydrophobic core that harbors the storage lipids, which is shielded by a droplet-specific phospholipid monolayer to which proteins are attached. The current model of LD biogenesis involves an incorporation of the lipid core into the membrane leaflets of the endoplasmic reticulum (ER) followed by a subsequent budding-like maturation of a LD, which ultimately pinches off. Once released, LD volume can increase by localized lipogenesis or fusion of existing droplets. Storage lipids are re-mobilized enzymatically by lipase activity. Lipase regulation in the adipocyte is heavily studied and involves multiple components including catecholamine signaling, the LD-associated proteins Perilipin and comparative gene identification-58 (CGI-58) and at least two lipases named hormone sensitive lipase (HSL) and adipocyte triglyceride lipase (ATGL). LD regulation outside of the adipocyte is poorly understood and only few components are known. However, there is an urgent need to learn more about ectopic fat depots as mislocalized storage of lipids, for example in the liver or muscle, is an eminent health problem associated with insulin resistance or the metabolic syndrome. We developed a laser-scanning cytometer assay to enable 1,536-well screening and combined the results of the small molecules screen with an RNAi database based on lipid storage. In this assay we tested analogs of the probe in a cytotoxicity assay. NIH Molecular Libraries Probe Production Centers Network [MLPCN] NIH Chemical Genomics Center [NCGC] MLPCN Grant: MH085686 Assay Submitter (PI): Mathias Beller, Max-Planck-Institut fur Biophysikalische Chemie
3T3-L1 cells were obtained from ATCC (CL-173). Pre-adipocyte medium (PM-1),differentiation medium (DM-2) and after adipocyte medium (AM-1) were purchased from Zen-Bio (# PM-1-L1, DM-2-L1, AM-1-L1). […] of PM-1containing 3,000 cells was dispensed into each well of a 96-well plate (Corning, #3340), and the assay plates were incubated at 37 °C, 95% humidity and 5% CO2 for 3-5 days. The differentiation of pre-adipocyte to adipocyte was induced by removing the pre-adipocyte medium and replacing with […] of differentiation medium. […] of compounds at different concentrations dissolved in differentiation medium were added to the assay plates, along with medium exchange for differentiation to test their effects on adipocyte differentiation. The final DMSO concentration was 0.5%. Triacsin C (Sigma-Aldrich T-4540), an inhibitor of long-chain fatty acyl CoA synthetase that blocks synthesis of triglycerides, was used as a positive control for lipid under-storage. After 3 days, differentiation medium was replaced with 200ul of adipocyte maintenance medium and assay plates were incubated for 4 days. Cells were then fixed using4% of paraformaldehyde in PBS for 30 minutes at room temperature, washed 3 times with PBS buffer. Finally, the cells were stained using […] of PBS containing BODIPY lipid dye 493/530 (1:2000 -, Life Technologies, # D-3922), Hoechst 33342 (1:1000, Life Technologies, #H3570) and CellMask deep red dye (1:10,000 , Life Technologies, #H32721). Images were acquired using InCell 2000 (GE), number of cells, number of lipids, size of lipids and cells were analysis using GE Investigator software.

Structure (SMILES)	outcome
CCOc1ccc(CCNC(=O)c2cc3ccccc3n2CCN2CCOCC2)cc1OCC	inactive
CCOc1ccc(CCNC(=O)c2cc3sccc3n2Cc2ccc(F)cc2F)cc1OCC	inactive
CCOc1ccc(CCNC(=O)c2cc3ccccc3n2Cc2ccccn2)cc1OCC	inactive
CCOc1ccc(CCNC(=O)c2cc3ccccc3n2Cc2cccc(C)n2)cc1OCC	inactive
CCOc1ccc(CCNC(=O)c2cc3sccc3n2CCN(C)C)cc1OCC	inactive
CCOc1ccc(CCNC(=O)c2cc3cccnc3n2Cc2cccc(C)n2)cc1OCC	inactive
CCOc1ccc(CCNC(=O)c2cc3ncccc3n2Cc2cccc(C)n2)cc1OCC	inactive
CCOC(=O)C1CCN(C(=O)C2(NC(=O)Nc3ccccc3Cl)CCCC2)CC1	inactive
